From PubChem BioAssay (NCATS) come the findings set out here.

Each structure is given as a SMILES string. Results filed as inconclusive are left out. Where a call stands in place of a potency, no number is given. Active and inactive are the calls of the source. Calls come from the whole dose curve.
Potency is the fitted concentration of half-maximal effect.

The assay is described as follows: Cytotoxicity counterscreen for inhibitors of SARS-CoV-2 cell entry (AID 1645845). Note: nearly all actives have a fitted effect of over 50% in size. The following applies: cell viability (SARS-CoV-2 entry assay cells); series mostly up to 57.1 µM; activity change, negative = cytotoxicity: at the top concentration. The source says:
Assay Provider: Wei Zheng, Ph.D.
National Center for Advancing Translational Sciences, National Institute of Health, Rockville, MD.
SARS-CoV-2 spike protein, within the viral envelope, mediates viral attachment and infection of host cells. The SARS-CoV-2 spike protein specifically binds to the host receptor ACE2 (Angiotensin-converting enzyme 2). This interaction promotes endocytosis of the viral particle, additional events lead to viral-host cell membrane fusion and release of the viral contents, allowing viral replication.
While SARS-CoV-2 requires BSL-3 facilities for live virus work, pseudo-typed partices (PP) that incorporate SARS-CoV-2 spike proteins without replication elements could facilitate studies on viral entry mechanisms in a BSL-2 setting. This PP cell entry assay could also enable screening of small molecule compound libraries in BSL-2 setting to identify inhibitors of SARS-CoV-2 cell entry. To eliminate false positive compounds, ATP content cytotoxicity assay was screened in the same cell line.
SEQUENCE No. (e.g., 1, 2, 3, etc.); […] (e.g., Cells, Incubation, Reagent, etc.); VALUE and DESCRIPTION.
1. Cells. Seed 1500 HEK293-ACE2 cells (Expi293F with stable expression of human ACE2) in 2 uL/well media (DMEM, 10% FBS, 1x L-glutamine, 1x Pen/Strep, 1 ug/ml puromycin) in white 1536-well assay plates (Greiner #782073).
2. Incubation. Incubate at 37 C with 5% CO2 overnight (~16 h).
3. Compounds. Dispense 23 nL/well compounds in DMSO via pin transfer.
4. Incubation. Incubate for 1 h at 37C 5% CO2.
5. Reagent. Dispense 2 uL/well of media (DMEM, 10% FBS, 1x L-glutamine, 1x Pen/Strep, 1 ug/ml puromycin).
6. Incubation. Incubate at for 48h at 37C 5% CO2
7. Reagent. Dispense 4 uL/well of ATPLite 1step luminescence assay reagent (PerkinElmer #6016739).
8. Incubation. Incubate for 15 min at room temperature.
9. Detection. Read luminescence signal (Viewlux plate reader, PerkinElmer). Data was normalized with wells containing cells as 100%, and wells without cells (media only control) as 0%.
Take `Cc1cccc(-c2nn3c(c2-c2ccnc4ccc(C(N)=O)cc24)CCC3)n1`: the call was inactive. In the case of `CO[C@H]1C[C@@H]2CC[C@@H](C)[C@@](O)(O2)C(=O)C(=O)N2CCCC[C@H]2C(=O)O[C@H]([C@H](C)C[C@@H]2CC[C@@H](OC(=O)C(C)(CO)CO)[C@H](OC)C2)CC(=O)[C@H](C)/C=C(\C)[C@@H](O)[C@@H](OC)C(=O)[C@H](C)C[C@H](C)/C=C/C=C/C=C/1C`, the Potency entry was “inactive”.

Consider `O=C(/C=C/c1cccc(S(=O)(=O)Nc2ccccc2)c1)NO`, for which the Potency is 12.6 µM (active). Turning to `CCCCCCCCCCCCCCCCCC(=O)OCC(C)O` (stereo not given), the “activity change, negative = cytotoxicity” value is -0.952% [at 114 µM] (inactive). In the case of `O=C(/C=C\n1cnc(-c2cc(C(F)(F)F)cc(C(F)(F)F)c2)n1)NNc1cnccn1`, the “activity change, negative = cytotoxicity” value was -22.3% (inactive). As to `CCCCC(CC)CCC(CC(C)C)OS(=O)(=O)O` (stereo not given), the compound was classed as inactive. For the compound `COc1nc(N)nc2c1ncn2C1OC(CO)C(O)C1O` (stereo not given), the “activity change, negative = cytotoxicity” value was 2.4% (inactive). For `OC[C@H]1O[C@@H](OC[C@H]2O[C@@H](O[C@@H]3[C@@H](O)[C@H](O)O[C@H](CO)[C@H]3O)[C@H](O)[C@@H](O[C@@H]3O[C@H](CO)[C@@H](O)[C@H](O)[C@H]3O)[C@@H]2O)[C@H](O)[C@@H](O)[C@@H]1O`, the call was inactive. As for `COc1cc(C[C@@H]2NCCc3cc(O)c(O)cc32)cc(OC)c1OC`, the “activity change, negative = cytotoxicity” value is -1.79% (inactive). The same measure, in the same setting: for `C[C@@](Cc1ccc(O)c(O)c1)(NN)C(=O)O` the value was 4.98% (inactive). In the case of `C/C(O)=C(\C#N)C(=O)Nc1ccc(C(F)(F)F)cc1`, the Potency is 8.91 µM (active). As for `CC[C@H]1OC(=O)C[C@@H](O)[C@H](C)[C@@H](OC2OC(C)C(O)C(N(C)C)C2O)[C@@H](CCN2CCCCC2)C[C@@H](C)C(=O)/C=C/C(C)=C/[C@@H]1CN1CCCCC1` (stereo not given in full), the result was inactive. As to `CCc1cc2c(c(OCC(F)(F)F)c(C(=O)NC3CCN(C(=O)CO)CC3)n2C)c(=O)n1CC(=O)c1ccccc1`, the outcome was inactive. In the case of `C[C@H]1CN(C[C@H](Cc2ccccc2)C(=O)NCC(=O)O)CC[C@@]1(C)c1cccc(O)c1`, the Potency result is “inactive”. As to `C[C@H]1CN(C2COC2)CCN1c1ccc(Nc2cc(-c3ccnc(N4CCn5c(cc6c5CC(C)(C)C6)C4=O)c3CO)cn(C)c2=O)nc1`, the compound was called inactive. Regarding `COC(=O)C1=C(C#N)NC(C)=C(C(=O)OC(C)C)C1c1cccc([N+](=O)[O-])c1` (stereo not given), the “activity change, negative = cytotoxicity” value is -11.7% (inactive). The same measure, in the same setting: the figure for `CNCc1ccc(-c2cc(-c3nc(-c4ccc(S(=O)(=O)C(C)C)cc4)cnc3N)on2)cc1` is -1.68% (inactive). Take `C[C@]12CCC3c4ccc(OS(=O)(=O)O)cc4CCC3C1CCC2=O` (stereo not given in full): the compound was classed as inactive.

On to `N#Cc1ccc2[nH]cc(CCCCN3CCN(c4ccc5oc(C(N)=O)cc5c4)CC3)c2c1`, for which the compound was classed as inactive. Take `COC(=O)N[C@H](C(=O)N1CCC[C@H]1c1ncc(-c2ccc3c(c2)O[C@@H](c2ccccc2)n2c-3cc3cc(-c4cnc([C@@H]5CCCN5C(=O)[C@@H](NC(=O)OC)C(C)C)[nH]4)ccc32)[nH]1)C(C)C`: the compound was called inactive. In the case of `CCCCC[C@@H](O)CC[C@H]1[C@@H]2Cc3cccc(OCC(=O)O)c3C[C@@H]2C[C@@H]1O`, the call was inactive.

Take `C[S+](CC[C@H](N)C(=O)O)C[C@H]1O[C@@H](n2cnc3c(N)ncnc32)[C@H](O)[C@H]1O` (stereo not given in full): the compound was called inactive. Take `COc1cc2nccc(Oc3ccc(NC(=O)c4cn(C(C)C)c(=O)n(-c5ccc(F)cc5)c4=O)cc3F)c2cc1OC`: the “activity change, negative = cytotoxicity” value was -2.69% (inactive).

Turning to `CCCCC/C=C/C/C=C/CCCCCCCC(=O)O`, the result was inactive. In the case of `CN1CC(O)c2cc(N=NC(=N)N)c(O)cc21` (stereo not given), the “activity change, negative = cytotoxicity” value was 3.26% (inactive).

As to `Cc1c(F)cc(C(=O)NC2CC2)cc1-c1c(F)cn2c(C(C)(C)C)nnc2c1F`, the compound was called inactive. Turning to `CC(C)[C@]12O[C@H]1[C@@H]1O[C@@]13[C@@]1(C)CCC4=C(COC4=O)[C@@H]1C[C@@H]1O[C@@]13C2=O`, the “activity change, negative = cytotoxicity” value was -35% (inactive). With `CC(C)(C)C(=O)OCC(=O)[C@H]1CC[C@H]2[C@@H]3CCC4=CC(=O)CC[C@]4(C)[C@H]3CC[C@]12C`, the “activity change, negative = cytotoxicity” value was 2.26% (inactive). Consider `CC/C=C\C/C=C\C/C=C\C/C=C\C/C=C\CCCC(=O)O`, for which the compound was classed as inactive.

In the case of `CNC(C)[C@@H](O)c1ccc(O)cc1` (stereo not given in full), the compound was called inactive. As for `NC[C@@H]1CC[C@@H](N)[C@@H](O[C@H]2[C@H](O)[C@@H](O[C@H]3O[C@H](CO)[C@@H](O)[C@H](N)[C@H]3O)[C@H](N)C[C@@H]2N)O1`, the “activity change, negative = cytotoxicity” value was -11.2% [at 27.1 µM] (inactive). Still for that read-out and setting: the figure for `O=C(O)[C@H](O)[C@@H](O)[C@H](O)[C@H](O)CO` is -16.1% (inactive); for `CCCCCCCCC=CCCCCCCCC(=O)NCCOC(=O)CC(C(=O)O)S(=O)(=O)O` (stereo not given) it is 0.918% (inactive); for `CCOCOC[C@H](C[C@H](C)C(=O)NO)NC(=O)c1ccc(Oc2ccccc2)cc1` it is -23% (inactive).

Take `c1ccc2ccccc2c1`: the “activity change, negative = cytotoxicity” value was 1.19% (inactive). As to `CC1(C)C(C=C(Cl)Cl)C1C(=O)OCc1cccc(Oc2ccccc2)c1` (stereo not given), the outcome was inactive.

With `CC[C@H]1OC(=O)[C@H](C)C(=O)[C@H](C)[C@@H](O[C@H]2O[C@H](C)C[C@H](N(C)C)[C@H]2O)[C@](C)(OC)C[C@@H](C)C(=O)[C@H](C)[C@H]2N(CCCCn3cnc(-c4cccnc4)c3)C(=O)O[C@]12C`, the compound was called inactive.

As for `CCCCCCCCCCCCCCCC(=O)OCC=C(C)C=CC=C(C)C=CC1=C(C)CCCC1(C)C`, the call was inactive.

As to `COC(=O)CCC[N+](C)(C)C`, the result was inactive. For `CC(=O)Nc1ccc(C(=O)Nc2ccccc2N)cc1`, the Potency was 7.08 µM (active).
